Data taken from PubChem BioAssay (NCI).
Compounds without any hit were thinned out: in the full panel of roughly 79,000, 15% have a hit. A number with no mark means an inactive call. The source made the active and inactive calls. Cut-off read from the data, not from the text of the source: active = growth inhibition above about 70%; inactive = the rest.

Columns and labels:
[1] = NCI Yeast Anticancer Drug Screen. Data for the rad50 strain (AID 155);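 note: 0% = growth of vehicle-only cultures of the same strain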; conditions: S. cerevisiae rad50 strain growth inhibition, active compounds read high
Procedure, shortened: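 Compounds were tested on a yeast strain with an engineered DNA damage repair alteration; the reported value is growth inhibition normalised to vehicle treatment.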

[2] = NCI Yeast Anticancer Drug Screen. Data for the mec2-1 strain (AID 157); conditions: S. cerevisiae mec2-1 strain, active compounds read high
Procedure, shortened: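 Strain: mec2-1 (DNA repair/cell cycle alteration). Compound exposure, then growth measured; inhibition expressed relative to vehicle.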

[3] = NCI Yeast Anticancer Drug Screen. Data for the sgs1 mgt1 strain (AID 161);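 note: 0% = growth of cultures given vehicle only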; conditions: S. cerevisiae sgs1 mgt1 strain, active compounds read high
Procedure, shortened: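 Mutant yeast exposed to compound; growth scored against vehicle-only wells.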

[4] = NCI Yeast Anticancer Drug Screen. Data for the cln2 rad14 strain (AID 165);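 note: 0% = growth equal to vehicle treated cultures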; conditions: S. cerevisiae cln2 rad14 strain, active compounds read high
Procedure, shortened: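 Compounds are applied to the cln2 rad14 yeast strain, and growth is then compared with that of vehicle-treated cultures to give inhibition.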

[5] = NCI Yeast Anticancer Drug Screen. Data for the bub3 strain (AID 167); conditions: S. cerevisiae bub3 mutant strain, active compounds read high
Procedure, shortened: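 Growth of a checkpoint-deficient yeast mutant is measured after compound exposure. Values represent inhibition relative to vehicle.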

[6] = NCI Yeast Anticancer Drug Screen. Data for the mlh1 rad18 strain (AID 175); conditions: S. cerevisiae mlh1 rad18 strain growth inhibition, active compounds read high
Procedure, shortened: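 Read-out is yeast growth inhibition, calculated against vehicle-only controls. The compound was applied to a strain engineered with DNA damage repair alterations.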

[7] = at 5.0 µM (retest, dose inferred, filed as 0.5)
[8] = at 50.0 µM (retest, dose inferred, filed as 5.0)

| Compound | growth inhibition [1, 7] [%] | growth inhibition [1, 8] [%] | growth inhibition ([1]; at 50.0 µM) | growth inhibition [2, 7] [%] | growth inhibition [2, 8] [%] | growth inhibition ([2]; at 50.0 µM) [%] | growth inhibition [3, 7] [%] | growth inhibition [3, 8] [%] | growth inhibition ([3]; at 50.0 µM) [%] | growth inhibition [4, 7] [%] | growth inhibition [4, 8] [%] | growth inhibition ([4]; at 50.0 µM) | growth inhibition [5, 7] [%] | growth inhibition [5, 8] | growth inhibition ([5]; at 50.0 µM) | growth inhibition [6, 7] [%] | growth inhibition [6, 8] | growth inhibition ([6]; at 50.0 µM) [%] |
| --- | --- | --- | --- | --- | --- | --- | --- | --- | --- | --- | --- | --- | --- | --- | --- | --- | --- | --- |
| C[Si](C)(c1ccccc1)C1CC(=O)CC(=O)C1 | 41 | 54 | 49.9% | 26 | 65 | 55.2 | 47 | 50 | 69.5 | 29 | 39 | 65.1% | 38 | 53% | 56% | 44 | 63% | 48.8 |
| CC(=O)O/C=C\COC(C)=O | 4 | 4 | 79.8% (active) | 2 | -2 | 47.8 | 3 | 2 | 42.5 | 3 | -2 | 33.5% | 6 | 1% | 86.3% (active) | 2 | 6% | 39.3 |
| OCc1cccc2c1Oc1ccccc1S2 | 2 | 55 | 52.4% | 4 | 63 | -25.4 | 1 | 66 | -10.3 | -5 | 17 | -59.5% | 11 | 73% (active) | -37.5% | 4 | 71% (active) | 2.9 |
| CC1CCN(CCC(=O)c2cccc(O)c2)CC1 | 4 | 57 | 48.5% | -5 | 44 | 36.3 | 2 | 48 | 29.8 | -2 | 26 | 21.1% | -16 | 39% | 15.5% | 10 | 77% (active) | 65.8 |
| C=C/C=C/CC=C | -151 | 38 | 34.2% | -48 | -41 | 1.2 | -62 | -38 | 6.6 | -45 | -50 | 85.3% (active) | -60 | -46% | 21.4% | -120 | -90% | 59.9 |
